Source: PubChem BioAssay (NCI)
The panel holds about 83,000 compounds, 20% with a hit somewhere; the sample as a whole holds those more often.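 Cells were grown in 96-well plates and exposed to the test compound at a single concentration for 48 hours; results are reported as percent growth, with values below 10 considered active.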 The source made the active and inactive calls.

What was measured:
Experiment in all cases: NCI-60 one-dose screen, 48 h (100 = growth as untreated, 0 = no growth, -100 = all killed)
Details in all cases: 10 µM unless noted
NCI-H23 lung = test system: NCI-H23 lung
NCI-H226 lung = test system: NCI-H226 lung
NCI-H322M lung = test system: NCI-H322M lung
HOP-62 NSCLC = test system: HOP-62 NSCLC
NCI-H460 lung = test system: NCI-H460 lung
HOP-92 NSCLC = test system: HOP-92 NSCLC
NCI-H522 lung = test system: NCI-H522 lung
A549/ATCC NSCLC = test system: A549/ATCC NSCLC
786-0 renal = test system: 786-0 renal
DU-145 prostate = test system: DU-145 prostate
K-562 leukemia = test system: K-562 leukemia
MALME-3M melanoma = test system: MALME-3M melanoma
MDA-MB-231 breast = test system: MDA-MB-231 breast
RXF 393 renal = test system: RXF 393 renal
SF-268 CNS = test system: SF-268 CNS
SF-295 CNS = test system: SF-295 CNS
SF-539 CNS = test system: SF-539 CNS
UACC-257 melanoma = test system: UACC-257 melanoma
M14 melanoma = test system: M14 melanoma

Measured: growth

Cc1ccc(/C(=N\N=C(N)N)c2ccccc2)cc1
inactive: NCI-H23 lung 16.6% | NCI-H322M lung 56.6% | HOP-92 NSCLC 27.3% | A549/ATCC NSCLC 16.9% | DU-145 prostate 10.4% | MALME-3M melanoma 61.8% | RXF 393 renal 10.4% | SF-268 CNS 36.1% | UACC-257 melanoma 59%
active: NCI-H226 lung -4.14% | HOP-62 NSCLC -30.4% | NCI-H460 lung 2.74% | NCI-H522 lung -11.8% | 786-0 renal -70.3% | K-562 leukemia 0.175% | MDA-MB-231 breast 2.26% | SF-295 CNS 1.44% | SF-539 CNS -24.2% | M14 melanoma -43.5%

CCN(CC)CC(O)CNc1c2ccc(Cl)cc2nc2ccc(OC)cc12 (stereo unspecified)
inactive: NCI-H226 lung 46.7% | SF-268 CNS 14.8% | SF-295 CNS 10.8%
active: NCI-H23 lung -39.1% | NCI-H322M lung -27.1% | HOP-62 NSCLC -47.1% | NCI-H460 lung 0.742% | HOP-92 NSCLC -13.9% | NCI-H522 lung -65.7% | A549/ATCC NSCLC -72.9% | 786-0 renal -16.1% | DU-145 prostate -26.4% | K-562 leukemia -10.3% | MALME-3M melanoma -98.4% | MDA-MB-231 breast -33.4% | RXF 393 renal -80.8% | SF-539 CNS -61.3% | UACC-257 melanoma -87% | M14 melanoma -94.2%

[2H]c1nc(Nc2ncc(F)c(-c3cc(F)c4nc(C)n(C(C)C)c4c3)n2)c([2H])c([2H])c1CN1CCN(C([2H])([2H])C([2H])([2H])[2H])CC1
active: RXF 393 renal 1.53%
inactive: NCI-H23 lung 50.6% | NCI-H226 lung 49.1% | NCI-H322M lung 44.6% | HOP-62 NSCLC 47% | NCI-H460 lung 53.1% | HOP-92 NSCLC 66.9% | NCI-H522 lung 58.1% | A549/ATCC NSCLC 38.8% | 786-0 renal 39% | DU-145 prostate 66.2% | K-562 leukemia 49.6% | MALME-3M melanoma 79.5% | MDA-MB-231 breast 65.2% | SF-268 CNS 64.5% | SF-295 CNS 57.8% | SF-539 CNS 72.1% | UACC-257 melanoma 52.3% | M14 melanoma 47.5%

C=C(C)[C@@H]1CC[C@]2(CNCCO)CC[C@]3(C)[C@H](CC[C@@H]4[C@@]5(C)CCC(N)[C@@](C)(CO)[C@@H]5CC[C@]43C)[C@@H]12 (stereo partly specified)
inactive: NCI-H23 lung 46.8% | NCI-H226 lung 94.1% | NCI-H322M lung 47.5% | HOP-92 NSCLC 38.8% | DU-145 prostate 10.3% | RXF 393 renal 30.2% | SF-268 CNS 10.1%
active: HOP-62 NSCLC -53.7% | NCI-H460 lung -56.4% | NCI-H522 lung -77.2% | A549/ATCC NSCLC -33.5% | 786-0 renal -58.1% | K-562 leukemia -63.2% | MALME-3M melanoma -84.2% | MDA-MB-231 breast -68.4% | SF-295 CNS -19.6% | SF-539 CNS -80.5% | UACC-257 melanoma -87.1% | M14 melanoma -77%

CCn1nc(C#Cc2c(C)ccc3c(Nc4ccc(Cl)cc4)nccc23)c2c(N)ncnc21
inactive: NCI-H23 lung 18.4% | NCI-H226 lung 14.8% | NCI-H322M lung 29.2% | NCI-H460 lung 10.6% | HOP-92 NSCLC 13.6% | A549/ATCC NSCLC 16.8% | 786-0 renal 14.1% | DU-145 prostate 34.9% | K-562 leukemia 12.8% | SF-268 CNS 17.5%
active: HOP-62 NSCLC -0.0802% | NCI-H522 lung -15.4% | MALME-3M melanoma -40.6% | MDA-MB-231 breast 8.63% | RXF 393 renal -4.58% | SF-295 CNS 4.88% | SF-539 CNS -31.6% | UACC-257 melanoma -9.69% | M14 melanoma 5.1%

CCN(CC)c1ccc(Nc2ccc(CC(=O)c3ccccc3)cc2)cc1
inactive: NCI-H23 lung 81.1% | NCI-H226 lung 97.4% | NCI-H322M lung 90.7% | HOP-62 NSCLC 94.6% | NCI-H460 lung 96.3% | HOP-92 NSCLC 77.5% | NCI-H522 lung 47% | A549/ATCC NSCLC 91.4% | 786-0 renal 88.3% | DU-145 prostate 98.1% | K-562 leukemia 82.3% | MALME-3M melanoma 106% | MDA-MB-231 breast 75.7% | RXF 393 renal 89.2% | SF-268 CNS 87% | SF-295 CNS 97.8% | SF-539 CNS 89.4% | UACC-257 melanoma 93.7% | M14 melanoma 87.6%

C=CCN1C(=O)[C@]2(SC1=S)[C@H](c1cccc(Cl)c1)CN(C)[C@]21C(=O)NC2C=CC(Cl)=C[C@H]21 (stereo partly specified)
inactive: NCI-H23 lung 45.7% | NCI-H226 lung 43.4% | NCI-H322M lung 87.2% | HOP-62 NSCLC 63.9% | NCI-H460 lung 55.3% | NCI-H522 lung 41.3% | A549/ATCC NSCLC 41.9% | 786-0 renal 24.8% | DU-145 prostate 48.8% | K-562 leukemia 22.9% | MALME-3M melanoma 35.7% | MDA-MB-231 breast 26.8% | RXF 393 renal 35.4% | SF-268 CNS 52.9% | SF-295 CNS 32.1% | SF-539 CNS 81.1% | UACC-257 melanoma 26.5% | M14 melanoma 29.9%
active: HOP-92 NSCLC -6.48%

C=C1c2c(C)nn(-c3ccc(S(N)(=O)=O)cc3)c2N(C)C23CC1C1(C)c4c(C)nn(-c5ccc(S(N)(=O)=O)cc5)c4N(C)C(C)(CC12)C3 (stereo unspecified)
inactive: NCI-H23 lung 51.4% | NCI-H226 lung 40.7% | NCI-H322M lung 75.7% | HOP-62 NSCLC 48.2% | NCI-H460 lung 12.4% | HOP-92 NSCLC 50.1% | NCI-H522 lung 44% | A549/ATCC NSCLC 17.6% | 786-0 renal 41.9% | DU-145 prostate 43.6% | K-562 leukemia 29.9% | MALME-3M melanoma 61.6% | MDA-MB-231 breast 39.6% | RXF 393 renal 33.3% | SF-268 CNS 42.2% | SF-295 CNS 30.1% | SF-539 CNS 57.1% | UACC-257 melanoma 49% | M14 melanoma 20.6%

Cc1cc(Cl)nc(N(CCCNc2ccnc3cc(Cl)ccc23)Cc2ccccn2)n1
inactive: NCI-H23 lung 33.6% | NCI-H226 lung 65% | NCI-H322M lung 68.7% | HOP-62 NSCLC 64% | NCI-H460 lung 48.7% | HOP-92 NSCLC 30.6% | NCI-H522 lung 40% | A549/ATCC NSCLC 56.1% | 786-0 renal 47.4% | DU-145 prostate 66.2% | MALME-3M melanoma 73.2% | MDA-MB-231 breast 53.4% | RXF 393 renal 41.8% | SF-268 CNS 74.6% | SF-295 CNS 38.9% | SF-539 CNS 38.9% | UACC-257 melanoma 53.5% | M14 melanoma 44.4%
active: K-562 leukemia 4.3%

CC(C)(C)CC(C)(C)Nc1c(-c2ccc(-c3ccccc3)cc2)nc2cnccn12
inactive: NCI-H23 lung 91.5% | NCI-H226 lung 87.4% | NCI-H322M lung 81.5% | HOP-62 NSCLC 79.9% | NCI-H460 lung 80% | HOP-92 NSCLC 93.3% | NCI-H522 lung 37.5% | A549/ATCC NSCLC 56.4% | 786-0 renal 80.6% | DU-145 prostate 94.9% | K-562 leukemia 62.7% | MALME-3M melanoma 108% | MDA-MB-231 breast 90.6% | RXF 393 renal 94.4% | SF-268 CNS 81.5% | SF-295 CNS 97.6% | SF-539 CNS 90.5% | UACC-257 melanoma 83.3% | M14 melanoma 89.2%

Cn1c(NCCc2ccc(O)c(O)c2)nc2c1c(=O)n(Cc1ccc(Cl)cc1)c(=O)n2C
active: NCI-H522 lung -10.7%
inactive: NCI-H23 lung 79.1% | NCI-H226 lung 84.5% | NCI-H322M lung 77.2% | HOP-62 NSCLC 88.5% | NCI-H460 lung 96.9% | HOP-92 NSCLC 47.1% | A549/ATCC NSCLC 104% | 786-0 renal 92.1% | DU-145 prostate 87.3% | K-562 leukemia 77.1% | MALME-3M melanoma 82.3% | MDA-MB-231 breast 52.3% | RXF 393 renal 73.2% | SF-268 CNS 72.4% | SF-295 CNS 103% | SF-539 CNS 82.7% | UACC-257 melanoma 117% | M14 melanoma 78.8%

Cc1[nH]c(-c2nc3ccccc3[nH]2)c(C)c1C(=O)NNc1ccc(Cl)cc1
inactive: NCI-H23 lung 91% | NCI-H226 lung 84.1% | NCI-H322M lung 89.6% | HOP-62 NSCLC 98.7% | NCI-H460 lung 103% | HOP-92 NSCLC 90.6% | NCI-H522 lung 80.9% | A549/ATCC NSCLC 93.1% | 786-0 renal 94.7% | DU-145 prostate 105% | K-562 leukemia 94.1% | MALME-3M melanoma 94.5% | MDA-MB-231 breast 79.2% | RXF 393 renal 103% | SF-268 CNS 95.3% | SF-295 CNS 109% | SF-539 CNS 95.7% | UACC-257 melanoma 91% | M14 melanoma 102%

C=C1C(=O)O[C@H]2[C@H]1CC/C(C(=O)NCCCCCCCCNC(=O)/C1=C/CC[C@@]3(C)O[C@H]3[C@H]3OC(=O)C(=C)[C@@H]3CC1)=C\CC[C@@]1(C)O[C@@H]21
inactive: NCI-H23 lung 92.3% | NCI-H226 lung 88.7% | NCI-H322M lung 94.9% | HOP-62 NSCLC 109% | NCI-H460 lung 110% | A549/ATCC NSCLC 82.9% | 786-0 renal 85.1% | DU-145 prostate 84.1% | K-562 leukemia 18.3% | MALME-3M melanoma 16.4% | MDA-MB-231 breast 74.3% | RXF 393 renal 43.1% | SF-268 CNS 91.8% | SF-295 CNS 110% | SF-539 CNS 70.1% | UACC-257 melanoma 61.8% | M14 melanoma 82.8%
active: HOP-92 NSCLC 4.35% | NCI-H522 lung -64.5%

CN1CCN(c2ccc(Nc3ncc(Cl)c(NC[C@@H]4CCCO4)n3)cc2)CC1
active: NCI-H226 lung 8.99% | HOP-62 NSCLC 7.27% | HOP-92 NSCLC 3.21% | RXF 393 renal -31.7% | SF-539 CNS -6.55%
inactive: NCI-H23 lung 15.8% | NCI-H322M lung 35.9% | NCI-H460 lung 13.2% | NCI-H522 lung 25.6% | A549/ATCC NSCLC 22.8% | 786-0 renal 26% | DU-145 prostate 23% | K-562 leukemia 27.2% | MALME-3M melanoma 27.4% | MDA-MB-231 breast 17.8% | SF-268 CNS 24.6% | SF-295 CNS 31.3% | UACC-257 melanoma 44.7% | M14 melanoma 21.7%
